Where “and” joins values, the source holds several entries; their conditions need not be identical. Equal entries are not always repeated. The campaign covered roughly 5,500 compounds. About 2,000 (36%) were called active. Inconclusive results (about 18%) are left out. Cut-off read from the data, not from the text of the source: active = normalized growth mostly below about 0.91 (no sharp cut-off); inconclusive = no clear call, values can overlap the other calls; inactive = mostly above about 0.92. The list shows a part of the results.
Test: chemical genetic growth profiling, strain panel (AID 1159580);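 note: tested at 20 µM; growth read once vehicle control cultures reached saturation at 30 °C; 1 = growth at the plate median or of vehicle wells; lower values mean less growth of the strain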
Conditions: S. cerevisiae deletion strains, growth OD

Measured: normalized growth

CCC1(c2ccc(N)cc2)CCC(=O)NC1=O (configuration not stated)
inactive: locus YAL021C, strain ccr4, stronger effect = lower value 0.981 | locus YAL026C, strain drs2, stronger effect = lower value 0.971 | locus YAL030W, strain snc1, stronger effect = lower value 0.969 | locus YAL040C, strain CLN3, stronger effect = lower value 0.987 | locus YBL061C, strain skt5, stronger effect = lower value 0.968 | locus YBR009C, strain hhf1, stronger effect = lower value 0.984 | locus YBR021W, strain FUR4, stronger effect = lower value 1.01 | locus YBR023C, strain chs3, stronger effect = lower value 0.979 | locus YBR171W, strain sec66, stronger effect = lower value 0.957 | locus YBR229C, strain ROT2, stronger effect = lower value 0.995 | locus YBR231C, strain swc5, stronger effect = lower value 0.943 | locus YBR279W, strain paf1, stronger effect = lower value 0.988 | locus YCL011C, strain gbp2, stronger effect = lower value 0.984 | locus YCL016C, strain dcc1, stronger effect = lower value 0.994 | locus YCL029C, strain bik1, stronger effect = lower value 1 | locus YCL069W, strain vba3, stronger effect = lower value 0.956 | locus YCR088W, strain abp1, stronger effect = lower value 0.974 | locus YDL005C, strain med2, stronger effect = lower value 0.955 | locus YDL035C, strain GPR1, stronger effect = lower value 1.04 | locus YDL040C, strain nat1, stronger effect = lower value 0.978 | locus YDL074C, strain BRE1, stronger effect = lower value 0.994 | locus YDL101C, strain DUN1, stronger effect = lower value 1.01 | locus YDL134C, strain PPH21, stronger effect = lower value 1.02 | locus YDL185W, strain tfp1, stronger effect = lower value 1.01 | locus YDL192W, strain arf1, stronger effect = lower value 0.996 | locus YDR001C, strain nth1, stronger effect = lower value 0.96 | locus YDR069C, strain doa4, stronger effect = lower value 0.962 | locus YDR101C, strain arx1, stronger effect = lower value 1.01 | locus YDR137W, strain rgp1, stronger effect = lower value 1.06 | locus YDR150W, strain NUM1, stronger effect = lower value 1 | locus YDR159W, strain sac3, stronger effect = lower value 0.979 | locus YDR162C, strain NBP2, stronger effect = lower value 1.03 | locus YDR195W, strain ref2 0.926 | locus YDR297W, strain sur2, stronger effect = lower value 0.973 | locus YDR318W, strain mcm21, stronger effect = lower value 0.991 | locus YDR334W, strain swr1, stronger effect = lower value 0.964 | locus YDR335W, strain msn5, stronger effect = lower value 0.959 | locus YDR363W, strain ESC2, stronger effect = lower value 1.01 | locus YDR388W, stronger effect = lower value 0.999 | locus YDR392W, strain spt3, stronger effect = lower value 1.02 | locus YDR502C, strain sam2, stronger effect = lower value 0.999 | locus YEL003W, strain gim4, stronger effect = lower value 0.957 | locus YEL037C, strain rad23, stronger effect = lower value 0.951 | locus YEL061C, strain CIN8 (second series), stronger effect = lower value 0.961 | locus YEL061C, strain CIN8, stronger effect = lower value 1.01 | locus YER002W, strain NOP16, stronger effect = lower value 0.977 | locus YER015W, strain faa2, stronger effect = lower value 0.966 | locus YER016W, strain bim1, stronger effect = lower value 0.987 | locus YER110C, stronger effect = lower value 0.993 | locus YER111C, strain swi4, stronger effect = lower value 0.968 | locus YER155C, strain BEM2 (second series), stronger effect = lower value 0.878 | locus YER155C, strain BEM2, stronger effect = lower value 0.999 | locus YER167W, strain BCK2, stronger effect = lower value 1 | locus YFR010W, strain ubp6, stronger effect = lower value 0.945 | locus YGL078C, strain dbp3, stronger effect = lower value 0.992 | locus YGL086W, strain mad1, stronger effect = lower value 0.994 | locus YGL167C, strain pmr1, stronger effect = lower value 0.961 | locus YGL173C, strain kem1, stronger effect = lower value 0.936 | locus YGL227W, strain vid30, stronger effect = lower value 0.976 | locus YGL248W, strain PDE1, stronger effect = lower value 0.999 | locus YGL253W, strain hxk2, stronger effect = lower value 0.967 | locus YGR078C, strain PAC10, stronger effect = lower value 0.997 | locus YGR135W, strain pre9, stronger effect = lower value 0.991 | locus YGR252W, strain gcn5, stronger effect = lower value 0.992 | locus YHR013C, strain ard1, stronger effect = lower value 0.956 | locus YHR027C, strain rpn1, stronger effect = lower value 0.981 | locus YHR030C, strain SLT2, stronger effect = lower value 1 and 0.997 | locus YHR079C, strain IRE1 (second series), stronger effect = lower value 0.995 | locus YHR079C, strain IRE1, stronger effect = lower value 1.04 | locus YHR094C, strain hxt1, stronger effect = lower value 0.995 | locus YHR129C, strain ARP1, stronger effect = lower value 0.999 | locus YHR142W, strain chs7, stronger effect = lower value 0.932 | locus YHR200W, strain rpn10, stronger effect = lower value 0.999 | locus YIL066C, strain RNR3, stronger effect = lower value 1.03 | locus YIL073C, strain SPO22, stronger effect = lower value 1.03 | locus YIL125W, strain kgd1, stronger effect = lower value 0.998 | locus YIR030C, strain dcg1, stronger effect = lower value 0.995 | locus YJL092W, strain hpr5, stronger effect = lower value 0.952 | locus YJL095W, strain BCK1 (second series), stronger effect = lower value 0.97 | locus YJL095W, strain BCK1, stronger effect = lower value 0.995 and 1.03 | locus YJL115W, strain asf1, stronger effect = lower value 0.949 | locus YJL129C, strain trk1, stronger effect = lower value 0.928 | locus YJL134W, strain LCB3, stronger effect = lower value 1 | locus YJL154C, strain vps35, stronger effect = lower value 0.967 | locus YJL164C, strain tpk1, stronger effect = lower value 0.998 | locus YJL166W, strain qcr8, stronger effect = lower value 0.913 | locus YJL168C, strain set2, stronger effect = lower value 0.988 | locus YJL187C, strain SWE1 (second series), stronger effect = lower value 0.993 | locus YJL187C, strain SWE1, stronger effect = lower value 0.959 | locus YJR043C, strain POL32, stronger effect = lower value 1.02 | locus YJR066W, strain TOR1, stronger effect = lower value 0.973
active: locus YGL240W, strain doc1, stronger effect = lower value 0.876

Reference: PubChem BioAssay AID1159580 (chemical genetic matrix, 2015)
